This note sets out measurements from PubChem BioAssay AID2283364 (EPA ToxCast).

Results filed as inconclusive are left out. Active and inactive are the calls of the source. The calls were made as follows: active = hit-call score of the fitted dose curve at least 0.9, where 1 is the maximum; inconclusive = response in the unintended direction; inactive = score below 0.9.

The target of the test is human FK-506 Binding Protein (FKBP12), FKBP1A (gene 2280) (UniProt P62942). Briefly: NVS_OR_hFKBP12: NovaScreen (NVS) Nuclear Receptor Binding Assay for human FK-506 Binding Protein (FKBP12). How it is done: NVS_OR_hFKBP12 is a biochemical, single-readout assay that uses extracted gene-proteins from E. coli in a cell-free assay. Measurements were taken 0.75 hour after chemical dosing in a 48-well plate.NVS_OR_hFKBP12 is one of one assay component(s) measured or calculated from the NVS_OR_hFKBP12 assay. It is designed to make measurements of radioligand binding, a form of binding reporter, as detected with scintillation counting signals by Filter-based radiodetection technology.Data from the assay component NVS_OR_hFKBP12 was analyzed into 1 assay endpoint. This assay endpoint, NVS_OR_hFKBP12, was analyzed in the positive analysis fitting direction relative to DMSO as the negative control and baseline of activity. Using a type of binding reporter, loss-of-signal activity can be used to understand changes in the binding as they relate to the gene FKBP1A. Furthermore, this assay endpoint can be referred to as a primary readout, because the performed assay has only produced 1 assay endpoint. To generalize the intended target to other relatable targets, this assay endpoint is annotated to the misc protein intended target family, where the subfamily is chaperone.
Chain of human FK-506 Binding Protein (FKBP12), FKBP1A (gene 2280) (P62942 whole entry, looked up): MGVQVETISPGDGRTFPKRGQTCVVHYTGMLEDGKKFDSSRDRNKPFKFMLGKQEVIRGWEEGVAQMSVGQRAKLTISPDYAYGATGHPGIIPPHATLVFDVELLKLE
Binding assays used specific radioligands (tritiated, iodinated) with non-radioactive competitive displacement ligands in agonist or antagonist protocols (as indicated) and various reference compounds and inhibitors to titrate specific binding to receptors and transporters. Most enzyme assays (CYPs, kinases, phosphatases, proteases, HDACs) used recombinant protein and specific substrates (fluorescence mostly, some colorimetric and radioactive) and inhibitors, followed by a biochemical separation of substrate and product. All assays for the biochemical HTS were initially run in duplicate at a single concentration (10 uM for CYP450 assays and 25 uM for all others). Assay-chemical combinations meeting a pre-defined threshold (e.g., 30% inhibition and other criteria defined below) were then run in singleton concentration-response format with maximum concentration of 20 uM for CYPs and 50 uM for all others. Each assay was run with positive and negative controls, and concurrent controls on every plate. The follow-up (secondary) screen tested active chemical-pairs in concentration series, as well as a few additional assays not tested in the primary screen, some selected negative inactives, and several cases re-run in the concentration series for confirmatory purposes.
Take `COC(=O)c1ccccc1S(=O)(=O)NC(=O)Nc1nc(OC(F)F)cc(OC(F)F)n1`: the molecule was called inactive.

`c1ccc2ccccc2c1`: the molecule was classed as inactive.

`Cc1ccc(O)cc1`: the molecule was classed as inactive.

On to `CCCCCCCCCCCC(=O)OC`, for which the call was inactive.

Consider `CCc1ccc(O)c(C(C)(C)C)c1`, for which the outcome was inactive.
